58 compounds from PubChem BioAssay AID588726 (The Scripps Research Institute Molecular Screening Center, 2011) can be followed below.

Out of some 360,000 compounds screened, about 8,200 (2.3%) were called active. This excerpt belongs to a sample that is enriched for actives. Unmarked numbers belong to inactive results. Rule as the data show it: active = inhibition above about 27%; inactive = the rest.

Fructose-bisphosphate aldolase (Mycobacterium tuberculosis (strain ATCC 25618 / H37Rv)), sequence (P9WQA3 whole entry, looked up): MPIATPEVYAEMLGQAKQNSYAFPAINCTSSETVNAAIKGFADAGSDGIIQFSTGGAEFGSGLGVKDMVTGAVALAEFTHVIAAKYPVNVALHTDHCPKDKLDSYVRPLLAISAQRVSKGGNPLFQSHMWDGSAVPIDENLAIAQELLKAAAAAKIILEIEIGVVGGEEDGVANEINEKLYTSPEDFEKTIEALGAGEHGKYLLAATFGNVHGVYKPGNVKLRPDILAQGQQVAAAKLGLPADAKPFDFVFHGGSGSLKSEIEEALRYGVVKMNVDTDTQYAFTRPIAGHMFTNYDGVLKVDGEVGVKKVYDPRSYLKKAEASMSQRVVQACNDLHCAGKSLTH

This assay addresses Fructose-bisphosphate aldolase (Mycobacterium tuberculosis (strain ATCC 25618 / H37Rv)) (UniProt P9WQA3). As to the kind of experiment: Mtb FBA enzyme inhibitors, primary screen, biochemical, fluorescence, strain H37Rv (AID 588726).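 Also: 0% = vehicle and 100% = reference inhibitor.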 The settings on record: purified M. tuberculosis FBA, fluorescence read-out, at 1 µM, stronger effect = higher value.
As to `Cc1ccc(S(=O)(=O)N2CCN(C(=O)c3ccc(-n4cncn4)c([N+](=O)[O-])c3)CC2)cc1`, the inhibition is -0.25%.
Consider `CCCN(C(=O)CSc1nnc(N)s1)c1c(N)n(Cc2ccccc2)c(=O)[nH]c1=O`, for which the inhibition is 48.3% (active).
To `Cc1noc(C)c1COC(=O)COc1ccc(-c2ccccc2)cc1` belongs -1.21%.
The same measure for `O=C(c1ccc(Cl)cc1)N1N=C(c2ccccn2)CC1(O)C(F)(F)F` (stereo not drawn): 4.39%; for `CCCCn1c(=S)[nH]c2ncccc2c1=O`: 0.66%.
The same measure for `O=C(CC(n1cncn1)C(Cl)(Cl)Cl)c1ccc([N+](=O)[O-])cc1` (stereo not drawn): 5.32%; for `CCOC(=O)CNC(=O)CSc1ncccc1-c1nc2ccccc2[nH]1`: 8.03%; for `CCn1nc(C)cc1C(=O)N1CCCC(C(=O)c2cccc(OC)c2)C1` (stereo not drawn): -1.49%.
Turning to `CCOCCCNC(=O)c1cn(CC(C)C)c(=O)c2c1c1ccccc1n2C`, the inhibition was 25.3%.
In the case of `Cc1ccc(Cc2c(-c3ccco3)nc3ccc(Cl)cn23)cc1`, the inhibition is 6.29%.
For the compound `COc1ccc(S(=O)(=O)N2CCN(c3cnccn3)CC2)cc1`, the inhibition was 2.14%.
To `COCCN(C(=O)CC1CCCCC1)c1c(N)n(CC(C)C)c(=O)[nH]c1=O` belongs 2.06%.
To `CCCCC[C@@H]1C=C(C(=O)OCC)[C@H](c2ccccc2)N1S(=O)(=O)c1ccc(C)cc1` belongs -1.47%; to `Cc1ccc(S(=O)(=O)N2CCN(C(=O)Cc3sc(C)nc3-c3ccc(F)cc3)CC2)c(C)c1`, -0.33%.
For the compound `Cc1cc2nc(C(F)(F)F)cc(-c3cccs3)n2n1`, the inhibition was 9.4%.
To `CCOc1ccc(C(CC(=O)O)NC(=O)C23CC4CC(CC(C4)C2)C3)cc1OC` (stereo not drawn) belongs -2.94%.
For the compound `CCCc1cc(=O)n2[nH]c(SCc3ccccc3)nc2n1`, the inhibition was -0.14%.
The same measure for `Nc1ccccc1C(=O)NC1CCCCNC1=O` (stereo not drawn): 68.5% (active); for `CCOC(=O)C(CC)/C(C)=N\NC(=O)c1cccc(C)c1` (stereo not drawn): 2.1%; for `CCc1ccc(C(=O)NN=C2CCCCCC2)s1`: 2.93%.
Take `CC1CCCCC1NC(=O)c1cn(C)c2ccc(S(=O)(=O)N3CCOCC3)cc2c1=O` (stereo not drawn): the inhibition was -7.99%.
Consider `CN(CCOc1ccccc1)C(=O)c1cc(-c2ccco2)nc2ccccc12`, for which the inhibition was 29.6% (active).
The same measure for `COc1cc(OC)cc(-c2c(-c3ccc(F)cc3)c3cc(-c4ccc5cc[nH]c5c4)ccc3n2C)c1`: 26.4%.
The same measure for `CCN1CCN(C(=O)CN(C)S(=O)(=O)c2ccc(OC)cc2)CC1`: -1.71%; for `O=C1C(=O)N(c2ccccc2)C(c2ccccc2)C1c1ccccc1` (stereo not drawn): 53% (active).
To `CCOC(=O)c1cccc(NC(=O)CN2C(=O)C3CC=CCC3C2=O)c1` (stereo not drawn) belongs -2.2%.
For `CC(C)[C@@H](C(=O)O)N(Cc1cccc(CN([C@H](C(=O)O)C(C)C)S(C)(=O)=O)c1)S(C)(=O)=O`, the inhibition is 5.75%.
To `COc1ccc(C(=O)NCC2CCCN2S(=O)(=O)c2cccs2)cc1OC` (stereo not drawn) belongs 2.94%; to `Cc1ccc(NN=C2C(=O)OC(C)(C)OC2=O)c(C)c1`, -7.26%; to `COCCNC(=O)/C(C#N)=C/c1nc(N(C)C)n(-c2ccc(F)cc2)c1Cl`, 0.71%.
Take `COc1ccccc1C(=O)Nc1ccc(OCc2nnc3c4ccccc4c(C)nn23)cc1`: the inhibition is 1.57%.
As for `Cc1ccc(NC(=O)COC(=O)CN2CCSC2=O)cc1F`, the inhibition was -1.26%.
The same measure for `CCNC(=O)CC1C(=O)N(c2ccc(F)cc2)C(=O)N1Cc1cccs1` (stereo not drawn): -3.21%.
`O=C(NC1CCCC1)C(c1c(F)cccc1Cl)N(C(=O)c1csnn1)C1CC1` (stereo not drawn): the inhibition is -1.18%.
The same measure for `COc1ccc(-c2oc3ncn(Cc4ccco4)c(=N)c3c2-c2ccc(OC)cc2)cc1`: 7.98%.
In the case of `Cc1ccc2c(C)c(C(=O)N3CCC(N4CCC(C(=O)NC5CC5)CC4)CC3)oc2c1`, the inhibition is 1.31%.
The same measure for `CC(C)Cc1ccc(-c2cc3nc(NCc4cccc(Cl)c4)ccn3n2)cc1`: 14.9%.
As for `O=C(NCCN1CCN(Cc2ccccc2)CC1)c1cc2c(=O)[nH]c3ccccc3c2s1`, the inhibition is 47.8% (active).
The same measure for `N/C(=N\OC(=O)CCn1cccc(C(F)(F)F)c1=O)c1ccc(OC(F)(F)F)cc1`: 1.82%; for `Cc1cc(C(=O)OC(C)C(=O)Nc2cccc(S(=O)(=O)N3CCOCC3)c2)c(C)o1` (stereo not drawn): -3.62%; for `COC(=O)C1=C(C)N(C)C(=S)NC1c1cc(OC)ccc1OC` (stereo not drawn): 2.6%.
With `Cc1ccn2c(c1)nc(=O)c1cc(S(=O)(=O)N3CCC(C)CC3)ccc12`, the inhibition is 29.3% (active).
As to `CCCCSc1nnc(-c2ccc(C)cc2)o1`, the inhibition was 3.13%.
To `COc1ccc(C2=Nc3cc(C)ccc3OC2)cc1` belongs 17.7%; to `O=C(Nc1nncs1)c1ccccc1NS(=O)(=O)c1cccs1`, 75% (active).
Regarding `Cn1nc(C(F)(F)F)cc1-c1ccc(/C=C(\C#N)C(=O)c2cccc(C(F)(F)F)c2)s1`, the inhibition was 0.1%.
On to `C/C=C(/C)C(=O)OC1Cc2c(ccc3ccc(=O)oc23)OC1(C)C` (stereo not drawn), for which the inhibition was 26.4%.
To `Oc1ccccc1C1=NN(c2ccccc2)C(c2ccccc2)C1` (stereo not drawn) belongs 72.4% (active).
The same measure for `Cc1[nH]n(-c2ccccc2)c(=O)c1CCOC(=O)c1ccc(C(F)(F)F)cc1`: -0.48%; for `CN(C)C(=O)N1CCNCC1`: 2.64%; for `CCS(=O)(=O)Nc1ccc(C2=NN(S(=O)(=O)c3ccc(F)cc3)C(c3ccco3)C2)cc1` (stereo not drawn): -0.61%.
As for `CC1CCCN(S(=O)(=O)c2ccc(-c3ccc(=O)[nH]n3)o2)C1` (stereo not drawn), the inhibition was 3.28%.
To `COc1ccc2c(c1)C(=C(C#N)C#N)C(=O)N2CCc1ccccc1` belongs 0.52%.
To `COc1ccccc1C(=O)Nn1c(-c2cccs2)nc2ccccc2c1=O` belongs 0.05%; to `CCCCCCc1cc2cc(-c3nnc(-c4ccccc4)o3)c(=O)oc2cc1O`, 4.92%.
To `COC(=O)C1=C(C)N(Cc2ccccc2)C(=NCCCOC(C)C)N[C@H]1c1ccccc1` belongs -0.81%.
Take `CSCCC(Nc1ccc(S(=O)(=O)N2CCOCC2)cc1[N+](=O)[O-])C(=O)OCC(=O)N(C(C)C)C(C)C` (stereo not drawn): the inhibition is -2.32%.
The same measure for `COCCCNC(=S)N(CCN(C)C)Cc1cc2cc3c(cc2[nH]c1=O)OCCO3`: 28.8% (active).
